{"source": "PubChem BioAssay AID1347426", "about": "(Functional Genomics Laboratory (NCATS/FGL), 2020)", "note": "The whole screen tested about 31,000 sequences, of which about 1,400 (4.5%) were called active. The entries come from a sample that favours actives as a whole. Unmarked numbers belong to inactive results.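 The calls were made as follows: active = median seed-adjusted z-score above 1 or below -1; inactive = the rest.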"}
{"assay": "Novel Modifiers of Survival Motor Neuron (SMN) Protein: Gene Identification via Genome-wide siRNA Screen;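 also: luminescence tracks full-length SMN protein made from the SMN2 reporter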", "conditions": "HEK293T SMN2-luciferase reporter, siRNA knockdown, 72 h; actives lie on both sides", "outline": "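HEK293T cells stably carrying an SMN2 promoter/splicing cassette–luciferase reporter were reverse-transfected with 1 pmol siRNA per well (druggable-genome library, 3 siRNAs per gene) and grown 72 h at 37 °C. Luminescence, normalized to negative-control siRNA and log10-transformed, was scored as MAD.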"}
{"sequence": "GUAUCAAUCUUUGCGGAUATT against KL", "median seed-adjusted z-score": -0.267}
{"sequence": "GCAAUUCCCAAGAUCCUUATT against LAMB1", "median seed-adjusted z-score": "1.07 (active)"}
{"sequence": "GGAAUUUCAUGUUCGGAAUTT against PAFAH2", "median seed-adjusted z-score": 0.0216}
{"sequence": "GCCUCUACCUCUUCGAAAATT against CLEC11A", "median seed-adjusted z-score": "-1.1 (active)"}
{"sequence": "GCAGAAGAAAGAACCCGUUTT against DYNC1I1", "median seed-adjusted z-score": -0.716}
{"sequence": "CGAGCUGCACGUUCCUAUATT against IRF7", "median seed-adjusted z-score": -0.304}
{"sequence": "GAUCGUUUCCUAUACAGUATT against ESPL1", "median seed-adjusted z-score": 0.871}
{"sequence": "CAUUGUCUAUCAUCGCAAATT against NEB", "median seed-adjusted z-score": 0.0485}
{"sequence": "CCUCCAUGUCCAACCCAUATT against FOSL2", "median seed-adjusted z-score": -0.372}
{"sequence": "GACCAAAAGUGGAACUCCATT against PTPN23", "median seed-adjusted z-score": -0.0473}
{"sequence": "GGACAAACACGGACAGUAUTT against EPHB4", "median seed-adjusted z-score": -0.143}
{"sequence": "GCUCGUUGGGACCAACUAATT against DYNC2H1", "median seed-adjusted z-score": -0.613}
{"sequence": "GCCUCCCAGAUGAUCGUCATT against SLC6A13", "median seed-adjusted z-score": 0.267}
{"sequence": "GGUAAAAUCAAGUACCAUATT against TIGD2", "median seed-adjusted z-score": -0.13}
{"sequence": "GCCUUUUGCUCAUCUCACUTT against TNFSF11", "median seed-adjusted z-score": 0.0212}
{"sequence": "GGACCAUAAUCAAUGUAGATT against ZNF585A", "median seed-adjusted z-score": -0.168}
{"sequence": "CGUCAUCUUUGCGAAGAUUTT against EHD2", "median seed-adjusted z-score": 0.0989}
{"sequence": "GCUUUUCCCGGUCAGAUCATT against KLF12", "median seed-adjusted z-score": -0.0892}
{"sequence": "CAAUGUUAGGAGUCAGUCATT against ACTL6A", "median seed-adjusted z-score": "1.11 (active)"}
{"sequence": "GGCCUAACCAUAUGCCUAUTT against SS18", "median seed-adjusted z-score": 0.34}
{"sequence": "CUAAUGAGUUUGUCUAAUATT against PKDREJ", "median seed-adjusted z-score": 0.376}
{"sequence": "GGAGGCACCUCUCAAGAUATT against THRAP3", "median seed-adjusted z-score": -0.852}
{"sequence": "CGCUGUCUCGGGAGAGAAATT against SFRS3", "median seed-adjusted z-score": "2.74 (active)"}
{"sequence": "GCUCCAACCUCGAAGUAGATT against ACVR2B", "median seed-adjusted z-score": 0.824}
{"sequence": "AAUAUUUGCUGUUCGUCAATT against MOCS2", "median seed-adjusted z-score": 0.0327}
{"sequence": "ACGCUGUCCUGGUUCUUCATT against DGAT2L3", "median seed-adjusted z-score": 0.247}
{"sequence": "AGGACAAGCUGAAAAUCCATT against ZBTB7C", "median seed-adjusted z-score": 0.447}
{"sequence": "GGGUAAACGAUUCCAGCAATT against N-PAC", "median seed-adjusted z-score": 0.0542}
{"sequence": "GGCCUACAGCAACAAUGGATT against PCDH24", "median seed-adjusted z-score": 0.345}
{"sequence": "AGGGCACAUUCACCAGUGATT against GCG", "median seed-adjusted z-score": "-1.18 (active)"}
{"sequence": "CCCAAUAACUCUGUCGAUATT against ATP11C", "median seed-adjusted z-score": 0.102}
{"sequence": "GCCUUCUCCCUAUUUGAUATT against CALM1", "median seed-adjusted z-score": 0.355}
{"sequence": "GUUAUCCUCUAAUUGAUAATT against B3GALNT1", "median seed-adjusted z-score": 0.128}
{"sequence": "GUACCAAUACUGAUAAGAATT against SLC9A11", "median seed-adjusted z-score": -0.12}
{"sequence": "GCACCUUCCCAACCAUCAATT against GPX2", "median seed-adjusted z-score": -0.21}
{"sequence": "GCACCUACUUCAUCUAUAGTT against EDA", "median seed-adjusted z-score": 0.316}
{"sequence": "CCGUUGCUAUGAACAAGUUTT against B4GALT3", "median seed-adjusted z-score": -0.138}
{"sequence": "GGUGAUGAGAGAUCCCAAUTT against PABPC4", "median seed-adjusted z-score": -0.42}
{"sequence": "GCACCAUCGUCCUUGAACATT against DUOX1", "median seed-adjusted z-score": "-1.09 (active)"}
{"sequence": "AGAAUAAGUUCAAACAGGATT against RAB4B", "median seed-adjusted z-score": -0.207}
{"sequence": "AGCUCAACCAUAACGUGAATT against DIRAS2", "median seed-adjusted z-score": "-1.25 (active)"}
{"sequence": "GUCACGUACUCGCUGCUGATT against SMAD6", "median seed-adjusted z-score": -0.167}
{"sequence": "GGAGGUUAAAGUGAAGAUUTT against MORF4L2", "median seed-adjusted z-score": 0.389}
{"sequence": "CGCAUUGCUUACUUACAAATT against PCDHA10", "median seed-adjusted z-score": 0.0404}
{"sequence": "GAACACUCUAUGUCUAAUATT against MYNN", "median seed-adjusted z-score": 0.0702}
{"sequence": "GAACUUAGACCAACUUUAATT against COX5A", "median seed-adjusted z-score": -0.348}
{"sequence": "AGAACUUCAUGGACAUAGATT against CNR1", "median seed-adjusted z-score": 0.0359}
{"sequence": "GAACAAAUCUGCGAGAUCATT against DIRAS2", "median seed-adjusted z-score": "-1.25 (active)"}
{"sequence": "GGAAAUCUGUCACAUCGUATT against NR1I3", "median seed-adjusted z-score": 0.000933}
{"sequence": "CAGCAACCAAUGAUAUAUATT against POLR2K", "median seed-adjusted z-score": "-3.72 (active)"}
{"sequence": "CACCCAUGCUGACAGUGAATT against HLA-DMA", "median seed-adjusted z-score": -0.00543}
{"sequence": "GAAUAAGUGACUAUCCAAATT against SENP2", "median seed-adjusted z-score": 0}
{"sequence": "GCAUACGCAGGAUCCUGGATT against KRT34", "median seed-adjusted z-score": 0.124}
{"sequence": "CCUGGAUCCAAAUAGCGAATT against SMARCA2", "median seed-adjusted z-score": -0.458}
{"sequence": "CUCUGAACAUCAACCCGGATT against DMRTB1", "median seed-adjusted z-score": -0.393}
{"sequence": "GGAGGUGACCUUCCAGGAATT against RAB17", "median seed-adjusted z-score": 0.473}
{"sequence": "CACAGAUCAUUAUCUAAAUTT against LONP2", "median seed-adjusted z-score": "1.52 (active)"}
{"sequence": "GGAUCAGCCGAGGAUGAAATT against PPP1R15A", "median seed-adjusted z-score": 0.539}
{"sequence": "GCUCUGUGCUCUCUAGUGATT against LEFTY1", "median seed-adjusted z-score": 0.383}
{"sequence": "GCAAGAGAAUUAAACUGCATT against RAB8A", "median seed-adjusted z-score": -0.0436}
{"sequence": "CCACGAUCGUUCACAAGGATT against KCTD4", "median seed-adjusted z-score": 0.649}
{"sequence": "CAACAUGCCCAUUCGCUUUTT against ADIPOQ", "median seed-adjusted z-score": 0.557}
{"sequence": "GCCGUGACCUACUUCAUCATT against SLC29A4", "median seed-adjusted z-score": 0.0192}
{"sequence": "GGUUUGUGAAAGCAUAUAATT against FMNL2", "median seed-adjusted z-score": 0.293}
{"sequence": "GGAUAGUAUGAAUGAUCAATT against SRP54", "median seed-adjusted z-score": 0.203}
{"sequence": "GCAGCCCUGAUGUCCAGUATT against EFS", "median seed-adjusted z-score": -0.299}
{"sequence": "GACAAUCGACCGAAAGCAATT against PPP4C", "median seed-adjusted z-score": "1.15 (active)"}
{"sequence": "GGUCAUAGGUUUUGGAUCUTT against HIATL1", "median seed-adjusted z-score": 0.327}
{"sequence": "GAUGUAACAUUGACAUUGATT against NOTCH2", "median seed-adjusted z-score": 0.000598}
{"sequence": "GAGUGUACCUGGAAUGUCUTT against ARNTL2", "median seed-adjusted z-score": 0.102}
{"sequence": "GGAACGCAGUCGGAUCUCATT against RHOU", "median seed-adjusted z-score": "-1.44 (active)"}
{"sequence": "CCAACAAUUUAGUAGUUAUTT against TBP", "median seed-adjusted z-score": "-1.25 (active)"}
{"sequence": "GUGCGAAGGUUUUUAAUCATT against ZNF816A", "median seed-adjusted z-score": 0.39}
{"sequence": "CAUUCACGGAGAUAAGAAATT against ALDH1L1", "median seed-adjusted z-score": 0.0289}
{"sequence": "AGAUCUGCAUGAAACAACATT against VPS16", "median seed-adjusted z-score": 0.306}
{"sequence": "AGACACCCUUUGGACCACATT against ZFAND2A", "median seed-adjusted z-score": 0}
{"sequence": "GGACUUCAAUAUCGCAGUATT against PLCE1", "median seed-adjusted z-score": 0.597}
{"sequence": "CAAUUACGAAUAGAAUUGATT against WEE1", "median seed-adjusted z-score": "-4.05 (active)"}
{"sequence": "GUUCCUCACUUAUCGCUAUTT against ADAMTSL3", "median seed-adjusted z-score": -0.0419}
{"sequence": "CAAGAAGCAUUAUUACGAUTT against PPIL2", "median seed-adjusted z-score": -0.467}
{"sequence": "CGACAAGAUCAAAUACCCATT against LZTR1", "median seed-adjusted z-score": 0.293}
{"sequence": "CGGUUGGAGUUGGAUGACATT against TRIB3", "median seed-adjusted z-score": 0.00635}
{"sequence": "AACGCACUCUUCUACGUCATT against NTSR1", "median seed-adjusted z-score": "-1.1 (active)"}
{"sequence": "CAAUGUCCGUGAUCAUGAUTT against SARDH", "median seed-adjusted z-score": -0.195}
{"sequence": "GAAUUGACAAUCUCAUAGATT against MCCC2", "median seed-adjusted z-score": -0.0566}
{"sequence": "ACUACUUCCUGAACCGGGATT against CD2BP2", "median seed-adjusted z-score": -0.455}
{"sequence": "CCAUAAUGAUAGAGUUUAATT against SLC24A4", "median seed-adjusted z-score": 0.0358}
{"sequence": "GCAUCUACAUGACCAACCUTT against GPR35", "median seed-adjusted z-score": "-1.46 (active)"}
{"sequence": "GCUCUAGGCUUCAAGGCAATT against CTSL3", "median seed-adjusted z-score": "1.07 (active)"}
{"sequence": "GAGAGACCCUCGUCCUUUATT against CYP20A1", "median seed-adjusted z-score": -0.796}
{"sequence": "GAAUCCUCAAUGUGGAUGATT against HPCA", "median seed-adjusted z-score": 0.12}
{"sequence": "GGUGGGUGGUAAGAGGGAATT against AQP2", "median seed-adjusted z-score": -0.433}
{"sequence": "CAGGUUAUCGUGUGAAGGATT against TNFRSF14", "median seed-adjusted z-score": 0}
{"sequence": "GAAAGUUCAAGUACAGUGATT against CYP2E1", "median seed-adjusted z-score": 0.81}
{"sequence": "CGUCUGACUUCGCUAGCAATT against HOXD11", "median seed-adjusted z-score": -0.185}
{"sequence": "GGGUCAUGCAGCAUCAAUATT against ITGAM", "median seed-adjusted z-score": "-1.56 (active)"}
{"sequence": "GCUAUUAUCUAAGCACGAATT against ADAMTS20", "median seed-adjusted z-score": "1.44 (active)"}
{"sequence": "AAGACAAGCUAAAAAUGAUTT against YWHAE", "median seed-adjusted z-score": "1.38 (active)"}
{"sequence": "GACUCAUAUGGACCAGUUATT against ZNF460", "median seed-adjusted z-score": -0.302}
{"sequence": "CAACCUUGCGGCAUGCAAATT against PRSSL1", "median seed-adjusted z-score": -0.221}
{"sequence": "GAAUCCUCCCAAUUGAUCATT against LSG1", "median seed-adjusted z-score": "1.31 (active)"}
{"sequence": "GCACAGACCUGGUGUGGAATT against NECAB2", "median seed-adjusted z-score": -0.286}
{"sequence": "GCCUCUCACAUCUAUGGUATT against ITIH4", "median seed-adjusted z-score": 0.64}
{"sequence": "GAACCGACAAAAGUAGAUATT against RARB", "median seed-adjusted z-score": 0.409}
{"sequence": "CCCAGAUCAUAUACUCCUATT against LYPLAL1", "median seed-adjusted z-score": -0.425}
{"sequence": "CAGAUAUGAUUGGUGUAAATT against CABP1", "median seed-adjusted z-score": -0.192}
{"sequence": "GGGUGUAACAUGUGCGGAATT against ZNF217", "median seed-adjusted z-score": -0.872}
{"sequence": "GGAUGUCAACUGUGCUUUUTT against MED24", "median seed-adjusted z-score": "-2.3 (active)"}
{"sequence": "GAACGGCUCUUAAGAUCAATT against CACNA1D", "median seed-adjusted z-score": -0.0856}
